Bioassay records as filed in PubChem BioAssay.
PrP 5UTR inh: suppresses PrP 5' UTR mRNA reporter expression. cell-based PrP 5' UTR mRNA reporter, plate reader. inhibition, % (no concentration beside the values). 340,000 compounds, 0.35% hits. AID 488862; in the data active = inhibition above about 52%; note: 0 = median of the neutral control wells
RN4220 kill: S. aureus RN4220 growth inhibition; inhibition, % (test concentration not listed); 330,000 compounds, 0.33% hits; OD600, 16 h; AID 1259311; in the data active = inhibition above about 85%;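 note: plate controls were untreated cells for no effect and reference antibiotic for full effect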
ugtP null kill: compounds lethal to S. aureus RN4220 ugtP deletion mutant; growth inhibition, % (concentration not given with the values); OD600 growth, 16 h; 330,000 compounds, 0.54% hits; in the data active = growth inhibition above about 68%;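 note: plate controls were untreated wells for no effect and antibiotic for full effect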
PfHsp40 rescue: compounds rescuing yeast from Plasmodium falciparum HSP40 toxicity. growth rescue, % at 12.5 µM. 340,000 compounds, 0.68% hits. AID 504582. S. cerevisiae expressing PfHsp40, growth rescue, ATP luminescence; in the data active = growth rescue above about 28%, passing the limit was not always enough; inconclusive = no clear call, values can overlap the other calls;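 note: yeast W303a lacking pdr1 and pdr3 grown in galactose medium; growth measured after three days at 30 °C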
TcdB GH inh: inhibitors of Clostridioides difficile toxin B glycohydrolase. P18177. TcdB glycohydrolase enzymatic assay, plate reader. inhibition, % at 9.99 µM. 350,000 compounds, 0.24% hits; in the data active = inhibition above about 10%
Target sequence (P18177 whole entry, looked up): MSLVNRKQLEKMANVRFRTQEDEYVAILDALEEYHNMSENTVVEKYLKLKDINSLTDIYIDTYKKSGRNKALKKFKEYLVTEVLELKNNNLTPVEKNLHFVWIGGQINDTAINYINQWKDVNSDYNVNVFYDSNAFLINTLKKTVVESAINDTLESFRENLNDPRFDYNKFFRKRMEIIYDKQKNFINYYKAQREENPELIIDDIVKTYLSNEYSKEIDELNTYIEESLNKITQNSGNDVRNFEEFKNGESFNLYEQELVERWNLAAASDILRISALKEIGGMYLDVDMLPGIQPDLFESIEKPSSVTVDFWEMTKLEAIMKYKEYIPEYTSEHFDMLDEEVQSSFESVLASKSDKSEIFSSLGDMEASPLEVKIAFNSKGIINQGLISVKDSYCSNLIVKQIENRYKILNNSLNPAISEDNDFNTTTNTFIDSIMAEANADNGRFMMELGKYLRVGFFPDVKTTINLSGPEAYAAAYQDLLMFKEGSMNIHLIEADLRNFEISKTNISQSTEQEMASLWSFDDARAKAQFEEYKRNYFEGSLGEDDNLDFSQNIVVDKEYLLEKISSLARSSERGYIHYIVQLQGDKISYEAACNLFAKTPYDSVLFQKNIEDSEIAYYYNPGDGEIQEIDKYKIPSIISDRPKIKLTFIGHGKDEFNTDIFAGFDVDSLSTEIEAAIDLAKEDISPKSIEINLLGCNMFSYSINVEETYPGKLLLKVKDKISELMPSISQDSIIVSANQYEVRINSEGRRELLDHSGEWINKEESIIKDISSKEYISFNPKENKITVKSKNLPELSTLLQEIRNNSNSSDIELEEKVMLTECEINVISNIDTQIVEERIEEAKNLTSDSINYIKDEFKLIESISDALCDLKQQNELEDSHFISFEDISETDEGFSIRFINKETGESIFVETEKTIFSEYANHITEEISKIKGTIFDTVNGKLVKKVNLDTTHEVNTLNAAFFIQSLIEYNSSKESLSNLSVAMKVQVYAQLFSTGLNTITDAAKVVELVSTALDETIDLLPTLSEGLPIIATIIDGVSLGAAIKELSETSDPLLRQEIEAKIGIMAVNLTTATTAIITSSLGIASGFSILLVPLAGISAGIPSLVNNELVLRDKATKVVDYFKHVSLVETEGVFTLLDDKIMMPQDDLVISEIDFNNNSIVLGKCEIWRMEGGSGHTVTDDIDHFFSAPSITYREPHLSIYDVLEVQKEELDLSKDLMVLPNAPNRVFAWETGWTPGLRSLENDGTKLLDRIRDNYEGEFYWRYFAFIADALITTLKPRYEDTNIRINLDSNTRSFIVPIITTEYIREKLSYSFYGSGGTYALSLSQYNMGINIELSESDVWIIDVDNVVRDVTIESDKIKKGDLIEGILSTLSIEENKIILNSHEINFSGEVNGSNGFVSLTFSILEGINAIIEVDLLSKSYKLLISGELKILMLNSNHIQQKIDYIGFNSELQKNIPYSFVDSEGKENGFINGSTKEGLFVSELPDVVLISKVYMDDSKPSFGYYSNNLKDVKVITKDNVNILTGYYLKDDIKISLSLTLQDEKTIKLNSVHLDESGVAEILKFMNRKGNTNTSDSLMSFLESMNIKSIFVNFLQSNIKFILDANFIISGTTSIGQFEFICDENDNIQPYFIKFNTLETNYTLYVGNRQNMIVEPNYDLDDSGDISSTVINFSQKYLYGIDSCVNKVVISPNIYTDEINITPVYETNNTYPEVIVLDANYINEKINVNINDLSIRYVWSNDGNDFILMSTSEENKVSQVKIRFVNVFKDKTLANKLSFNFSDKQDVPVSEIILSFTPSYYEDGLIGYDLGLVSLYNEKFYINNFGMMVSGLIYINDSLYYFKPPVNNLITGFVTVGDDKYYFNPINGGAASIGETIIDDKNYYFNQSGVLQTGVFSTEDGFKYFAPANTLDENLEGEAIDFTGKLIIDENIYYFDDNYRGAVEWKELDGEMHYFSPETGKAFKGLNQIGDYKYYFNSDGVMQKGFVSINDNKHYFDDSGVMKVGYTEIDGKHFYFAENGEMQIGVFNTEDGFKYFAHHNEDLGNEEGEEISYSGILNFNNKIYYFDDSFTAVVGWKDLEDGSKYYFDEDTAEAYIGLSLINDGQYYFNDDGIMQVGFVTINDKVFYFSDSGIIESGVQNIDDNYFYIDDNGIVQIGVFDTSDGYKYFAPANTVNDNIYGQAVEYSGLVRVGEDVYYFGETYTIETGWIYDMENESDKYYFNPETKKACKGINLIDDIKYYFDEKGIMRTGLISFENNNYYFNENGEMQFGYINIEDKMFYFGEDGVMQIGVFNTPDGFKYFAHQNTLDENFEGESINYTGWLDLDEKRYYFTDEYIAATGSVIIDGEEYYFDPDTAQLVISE
Numbers without * were called inactive; ? = inconclusive; / = no result given. In the library only some 1.2% were active in any assay of this set; here they are far more common.

SMILES	PrP 5UTR inh	RN4220 kill	ugtP null kill	PfHsp40 rescue	TcdB GH inh
Nc1ccc(OCCCc2c(N)nc(N)nc2N)cc1	-27	/	/	48*	12*
COc1cccc(Cn2c(=O)ccc3ccccc32)c1	-15	6	7	-2	1
COc1ccc(N2CCN(C(=O)c3ccc(C)cc3)CC2)c([N+](=O)[O-])c1	-15	9	6	33*	/
O=[N+]([O-])c1ccccc1OCC(=NO)c1ccccc1	/	4	9	/	/
COc1cc(-c2nc3ccc4ccccc4c3c3c2CCC3)cc(OC)c1O	7	-1	62	19	/
COc1ccc(CN(C)C[C@@H]2OCCCC[C@H](C)Oc3ccc(NC(=O)Nc4ccc5c(c4)OCO5)cc3C(=O)N([C@H](C)CO)C[C@@H]2C)cc1	/	/	/	/	0
O=C(c1ccc2c(c1)N(Cc1ccccc1F)C(=O)c1ccccc1S2)N1CCOCC1	/	3	4	/	10*
COc1ccc(CCNC(=O)CC(C)=NNC(=O)C23CC4CC(CC(C4)C2)C3)cc1OC	/	2	6	/	/
Cn1cc(S(=O)(=O)CC(=O)N2CCCc3ccccc32)c2ccccc21	-14	-4	-8	1	11*
O=C(C[C@@H]1CC[C@@H]2[C@H](COC[C@H](O)CN2Cc2cccc(C(F)(F)F)c2)O1)NCCc1ccncc1	/	/	/	/	-1
C[C@@H]1CN([C@H](C)CO)C(=O)c2cc(NC(=O)Cn3cnnn3)ccc2O[C@@H]1CN(C)CC1CCCCC1	/	/	/	/	-1
O=C(Nc1cccc(Cl)c1N1CCCC1)c1cc2ccccc2o1	-34	-12	89*	0	/
C[C@@H]1CN([C@@H](C)CO)C(=O)c2c(c3ccccc3n2C)-c2ccccc2CO[C@@H]1CN(C)C	/	/	/	/	20*
C=CCOc1ccc(/C=C2\SC(=S)N(NS(=O)(=O)c3ccc(C)cc3)C2=O)cc1	-19	63	88*	-1	0
COc1ccc(-c2ccc3c(c2)C2CC3CCN2C(=O)C(C)(C)C)cc1 (stereo not drawn)	-10	-1	19	2	1
C[C@@H]1CN([C@@H](C)CO)C(=O)Cc2cc(NC(=O)C3CCCCC3)ccc2O[C@H]1CN(C)S(=O)(=O)c1cccs1	/	/	/	/	-1
O=C(Cn1cc2c(n1)CCCCC2)N1CCCCC1	-25	-1	-6	-1	-1
COC(=O)c1cc(NCc2ccccc2F)ccc1N1CCOCC1	-4	5	12	-1	/
COc1ccc(C=NNc2nc3ccccc3[nH]2)cc1OC	/	2	-5	/	/
Cc1ccc(-c2csc3ncnc(N4CCN(S(=O)(=O)c5cccs5)CC4)c23)cc1	-18	97*	98*	122*	/
C[C@H]1CN([C@@H](C)CO)C(=O)c2cccc(NS(=O)(=O)c3ccc(Cl)cc3)c2O[C@@H]1CN(C)S(=O)(=O)c1cccs1	/	/	/	/	0
CC[C@@H](C)[C@@H]1CN([C@@H](CN2CCC[C@H]2CN2C(N)=NC[C@H]2CC(C)C)C(C)C)C(=N)N1CCc1ccc(Cl)c(Cl)c1	-17	100*	100*	2	2
O=C(O)c1ccc(-c2nc(-c3ccccc3)c(-c3cccs3)[nH]2)cc1	-7	6	10	-1	1
C[C@H]1CN([C@@H](C)CO)S(=O)(=O)c2ccc(-c3ccncc3)cc2O[C@H]1CN(C)Cc1ccc(Oc2ccccc2)cc1	/	/	/	/	12*
CCC(C)N=C1CC(C)(C)CC(=O)/C1=C(\O)Cc1ccccc1 (stereo not drawn)	/	1	3	/	/
SMILES	PrP 5UTR inh	RN4220 kill	ugtP null kill	PfHsp40 rescue	TcdB GH inh
NC(C(=O)NC1C(=O)N2C(C(=O)O)=C(Cl)CSC12)c1ccccc1 (stereo not drawn)	/	100*	100*	/	/
O=C(Nc1ccccc1)C(Cl)C(=O)c1ccccc1 (stereo not drawn)	-41	64	92*	4	-2
CCN(CC)c1nc2ccccc2n(Cc2cccc(OC)c2)c1=O	-2	-6	91*	0	-1
CCOC(=O)CC(=O)CSc1nc2c(c(C)c1C#N)CCC2	-3	-4	5	31*	/
O=C(c1ccc([N+](=O)[O-])o1)N1CCc2ccccc21	1	20	26	3	1
C[C@@H]1CCCCO[C@H](CN(C)C(=O)Nc2ccccc2)[C@H](C)CN([C@H](C)CO)C(=O)c2cc(NC(=O)NC3CCCCC3)ccc2O1	/	/	/	/	0
CCOC(=O)c1c(NS(=O)(=O)Cc2ccccc2)sc2c1CCCC2	-12	12	-19	0	/
O=C1N=c2ccccc2=C1c1c(O)[nH]c2c(C(F)(F)F)cccc12	-22	96*	98*	1	0
CCOc1ccc(N/N=C(/C#N)C(N)=O)cc1	-36	/	/	363*	0
CCCCCCCC[n+]1cccc(C(=O)N(CC)CC)c1	-10	2	8	-1	0
CC(C)Cc1nc(SCc2cccnc2)c2c(=O)n(C)c(=O)n(C)c2n1	-12	2	-4	33*	0
O=C(c1cc2ccccc2o1)N(Cc1ccco1)Cc1cccs1	-8	4	17	165*	-1
CCCCCCCCCCCCCCCC[n+]1cccc(C(=O)N(CC)CC)c1	-12	100*	100*	?	3
COC(=O)c1ccc(Oc2ccc(C(C)(C)C)cc2)c([N+](=O)[O-])c1	-6	-15	95*	0	/
CCCCn1c(=O)c(C(=O)Nc2cnccn2)c(O)c2ccccc21	-35	68	83*	0	/
COc1ccc(C=NNC(=O)c2ccc(F)cc2)cc1COc1ccccc1C(N)=O	/	4	6	/	/
C=CCNc1nc(-c2ccccn2)nnc1-c1ccccc1	-53	31	0	354*	/
CN(C)CC#Cc1ccc([C@@H]2[C@@H](CO)N3C(=O)CN(C(=O)Cc4ccccc4)C[C@@H]23)cc1	/	/	/	/	-1
Cn1c(=O)c(C(=O)NNC(=O)c2ccccc2Cl)c(O)c2ccccc21	-13	20	-7	82*	1
COc1ccc(NC(=O)N(C)C[C@@H]2Oc3ccc(NS(=O)(=O)c4cn(C)cn4)cc3CC(=O)N([C@@H](C)CO)C[C@@H]2C)cc1	/	/	/	/	0
N#Cc1c(NC(=S)NC(=O)Cc2cccs2)sc2c1CCCCC2	-19	-5	87*	0	/
Cc1cccc(C)c1OCC(=O)OC/C(O)=C(\C#N)c1nc2ccccc2[nH]1	-21	-1	-3	-1	0
O/N=C(\c1ccc(Cl)cc1Cl)c1ncc(C(F)(F)F)cc1Cl	-14	/	/	380*	/
O=C1NCC(c2ccccc2)OC(=O)C(Cc2ccc(F)cc2)CC=CCC1CC(=O)N(CCO)Cc1ccccc1 (stereo not drawn)	/	0	4	/	/
COc1ccc(NC(=O)Nc2ccc3c(c2)CC(=O)N([C@@H](C)CO)C[C@H](C)[C@@H](CN(C)S(=O)(=O)c2ccccc2)O3)cc1	/	/	/	/	-1
COc1ccc(-c2cc3nc(-c4ccccc4)cc(N4CCCC(O)C4)n3n2)cc1 (stereo not drawn)	-14	-6	13	66*	1
